Reference: PubChem BioAssay (NCATS)
Records with an inconclusive call do not appear. Entries that show only a call come without a potency. Active and inactive are the calls of the source. Unless noted, calls come from the whole dose curve; as a rule, active = well fitted curve in the direction sought with a large enough effect; inconclusive = small, poorly fitted or top-dose-only effect, or another doubt; inactive = no such curve, though single readings can be large; an effect the other way counts as inactive or inconclusive.

How the values were obtained:
[1] = molecular target: Flap endonuclease 1 (Homo sapiens) (UniProt P39748); experiment: qHTS Validation Assay for the Inhibitors of Human Flap endonuclease 1 (FEN1) (AID 488816); conditions: FEN1 nuclease activity, fluorogenic DNA substrate; series mostly up to 57.1 µM
Outline: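 Enzyme reagent 10 nM; cpds pinned; 15 min RT preinc.; substrate 50 nM final; reads t=0 and 15 min; no-enzyme buffer wells as neg. control; normalized data, 4-parameter Hill fit.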

[2] = molecular target: Chromobox protein homolog 1 (Homo sapiens) (UniProt P83916); experiment: qHTS Validation Assay for Inhibitors of HP1-beta Chromodomain Interactions with Methylated Histone Tails (AID 488953); conditions: HP1-beta chromodomain / methylated histone peptide binding assay; series mostly up to 114 µM; note: nearly all actives have a fitted effect of over 50% in size; note: potency is the fitted concentration of half-maximal effect
Outline: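 AlphaScreen proximity signal from streptavidin donor and nickel chelate acceptor beads (final 10 ug/mL) after 30 min dark incubation. Compounds had 30 min at room temperature with preformed complex of 50 nM HP1-beta and 50 nM b-H3(1-18)K9me3 in PBS pH 7.4 with 0.01% Tween-20.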

[3] = molecular target: Methanococcus maripaludis chaperonin (MmCpn) (UniProt Q6LX38); experiment: High-Throughput Screening for Modulators of Cytosolic Chaperonin Activity: MmCpn Primary Screen (AID 488978); conditions: Purified MmCpn ATPase activity, ADP HTRF detection, 10 min; series mostly up to 76.9 µM;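 note: 50 nM MmCpn enzyme hydrolysing 30 µM ATP at 37 °C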
Outline: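 ATPase activity of 50 nM MmCpn was assayed with 30 uM ATP, 10 minutes at 37C, after a 5 min compound preincubation at room temperature. ADP production was read as HTRF emission at 590 and 665 nm.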

[4] = molecular target: Transient receptor potential cation channel subfamily V member 1 (Homo sapiens) (UniProt Q8NER1); experiment: HTS Assay for Compounds that Act as Enhancers of the Vanilloid Receptor 1 (AID 488979); conditions: TRPV1-expressing cells, enhancer of channel activity, stimulated with capsaicin at EC20; series mostly up to 41.7 µM
Outline: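 TRPV1 cells loaded with Fluo-8 calcium dye; compound added and Ca2+ signal (ex 480/em 520 nm) followed 3 min, then capsaicin at EC20 added and read 2 more min to detect enhancement.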

[5] = molecular target: D(1A) dopamine receptor (Homo sapiens) (UniProt P21728); experiment: HTS Assay for Allosteric Agonists of the Human D1 Dopamine Receptor: Primary Screen for Potentiators (AID 488982); conditions: HEK293 T-REx D1 inducible cells, calcium flux, kinetic fluorescence; series mostly up to 8.37 µM
Outline: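 Tetracycline-induced HEK293 Trex D1 cells with forced coupling to calcium, loaded with no-wash calcium dye; kinetic fluorescence read 180 s after compound addition for agonism, then a further 180 s after an EC20 dopamine challenge for potentiation.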

[6] = molecular target: D(1A) dopamine receptor (Homo sapiens) (UniProt P21728); experiment: HTS Assay for Allosteric Agonists of the Human D1 Dopamine Receptor: Primary Screen for Antagonists (AID 488983); conditions: D1 receptor cell assay, antagonist mode, qHTS titration; series mostly up to 41.8 µM;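 note: calcium flux response to an EC80 dopamine challenge measured with no-wash dye; nearly all actives have a fitted effect of over 65% in size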; note: potency is the fitted concentration of half-maximal effect
Outline: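 Calcium-flux read-out in inducible HEK293 T-REx cells expressing D1, dye-loaded 30–90 min at room temperature. Kinetic reads: 180 s after compound (agonist phase), then 180 s after an EC80 dopamine challenge.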

[7] = Validation screen for small molecules that induce genotoxicity in human embryonic kidney (HEK293T) cells expressing luciferase-tagged ELG1 (AID 493106); conditions: luminescence; series mostly up to 46.1 µM
Outline: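 ELG1-luciferase reporter readout (ONE-Glo, 30 min, room temperature) after 16 hr compound treatment at 37 °C of HEK293T cells at 2,000 per well. Rising luminescence flags genotoxic stress.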

[8] = Nrf2 qHTS screen for inhibitors: Validation (AID 493153; active = well fitted inhibition curve with a large enough effect in the main read-out, with a control signal flat, not every such curve was filed as active); conditions: A549 ARE-Fluc reporter, 18-24 h; viability change: measured here: cytotoxicity max response; luciferase luminescence, at 46.1 µM (top of the series)
Outline: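 Concentration-response on A549 ARE_Fluc reporter cells exposed 18-24 h at 37 C, 5% CO2. Cytotoxicity read first by CellTiter-Fluor fluorescence (Ex 405/Em 525), then Nrf2 inhibition by BugLite luminescence after 15 min.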

[9] = qHTS for Inhibitors of Cell Surface uPA Generation: Validation Assay (AID 493164); conditions: mouse cells, plasminogen activation; series mostly up to 38.3 µM;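 note: RAW 264.7 macrophage cells exposed to compound for 18 h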
Outline: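 ATP-Lite luminescence read-out: ATP remains high when uPA activity-dependent LF translocation into the cytoplasm is blocked. RAW 264.7 cells, 18 h compound exposure at 37 C; 7-point titration, 2.45 nM to 38.3 uM final.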

[10] = molecular target: ATP-dependent 6-phosphofructokinase (Trypanosoma brucei brucei) (UniProt O15648); experiment: qHTS Assay to Find Inhibitors of T. brucei phosphofructokinase: hit validation (AID 492961); conditions: T. brucei PFK, ADP-Glo luminescence; series mostly up to 51.4 µM
Outline: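 Luminescence from ADP-Glo reports ADP generated as T. brucei PFK (1.25 nM) phosphorylates 0.5 mM fructose-6-phosphate using 0.1 mM ATP. Reactions ran 45 min at room temperature, pH 8.0.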

Chain of Methanococcus maripaludis chaperonin (MmCpn) (Q6LX38 1-543): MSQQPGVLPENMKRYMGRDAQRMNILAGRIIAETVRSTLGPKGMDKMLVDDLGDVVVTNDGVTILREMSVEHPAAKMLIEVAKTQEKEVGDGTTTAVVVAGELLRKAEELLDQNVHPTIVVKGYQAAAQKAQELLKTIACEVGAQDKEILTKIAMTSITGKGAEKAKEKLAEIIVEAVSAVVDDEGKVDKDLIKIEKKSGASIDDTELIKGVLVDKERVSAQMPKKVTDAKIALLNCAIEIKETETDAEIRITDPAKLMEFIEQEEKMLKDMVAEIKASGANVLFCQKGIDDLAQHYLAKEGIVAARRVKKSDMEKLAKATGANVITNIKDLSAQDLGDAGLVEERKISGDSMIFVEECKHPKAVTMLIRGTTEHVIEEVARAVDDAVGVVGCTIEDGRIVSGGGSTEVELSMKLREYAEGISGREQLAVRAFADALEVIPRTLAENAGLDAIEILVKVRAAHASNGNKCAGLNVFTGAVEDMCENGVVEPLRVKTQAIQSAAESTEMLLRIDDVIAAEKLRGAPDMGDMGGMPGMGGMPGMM
Chain of Flap endonuclease 1 (Homo sapiens) (P39748 whole entry, looked up): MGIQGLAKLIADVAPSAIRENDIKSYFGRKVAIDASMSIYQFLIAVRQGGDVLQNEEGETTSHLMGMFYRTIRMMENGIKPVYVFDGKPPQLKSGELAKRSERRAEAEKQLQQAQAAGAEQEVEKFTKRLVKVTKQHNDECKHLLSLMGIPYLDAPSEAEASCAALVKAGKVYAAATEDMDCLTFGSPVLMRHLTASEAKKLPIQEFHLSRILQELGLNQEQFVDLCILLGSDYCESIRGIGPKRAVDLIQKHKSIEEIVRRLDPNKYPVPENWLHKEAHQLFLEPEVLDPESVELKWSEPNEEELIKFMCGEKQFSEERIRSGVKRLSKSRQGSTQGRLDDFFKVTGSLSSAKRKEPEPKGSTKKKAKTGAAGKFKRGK
Chain of Chromobox protein homolog 1 (Homo sapiens) (P83916 whole entry, looked up): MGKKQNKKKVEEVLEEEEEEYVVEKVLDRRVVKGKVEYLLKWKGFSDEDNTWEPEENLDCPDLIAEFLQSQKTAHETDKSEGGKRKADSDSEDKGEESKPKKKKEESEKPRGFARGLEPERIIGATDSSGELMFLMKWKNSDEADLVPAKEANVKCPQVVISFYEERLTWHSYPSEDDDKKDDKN
Chain of Transient receptor potential cation channel subfamily V member 1 (Homo sapiens) (Q8NER1 whole entry, looked up): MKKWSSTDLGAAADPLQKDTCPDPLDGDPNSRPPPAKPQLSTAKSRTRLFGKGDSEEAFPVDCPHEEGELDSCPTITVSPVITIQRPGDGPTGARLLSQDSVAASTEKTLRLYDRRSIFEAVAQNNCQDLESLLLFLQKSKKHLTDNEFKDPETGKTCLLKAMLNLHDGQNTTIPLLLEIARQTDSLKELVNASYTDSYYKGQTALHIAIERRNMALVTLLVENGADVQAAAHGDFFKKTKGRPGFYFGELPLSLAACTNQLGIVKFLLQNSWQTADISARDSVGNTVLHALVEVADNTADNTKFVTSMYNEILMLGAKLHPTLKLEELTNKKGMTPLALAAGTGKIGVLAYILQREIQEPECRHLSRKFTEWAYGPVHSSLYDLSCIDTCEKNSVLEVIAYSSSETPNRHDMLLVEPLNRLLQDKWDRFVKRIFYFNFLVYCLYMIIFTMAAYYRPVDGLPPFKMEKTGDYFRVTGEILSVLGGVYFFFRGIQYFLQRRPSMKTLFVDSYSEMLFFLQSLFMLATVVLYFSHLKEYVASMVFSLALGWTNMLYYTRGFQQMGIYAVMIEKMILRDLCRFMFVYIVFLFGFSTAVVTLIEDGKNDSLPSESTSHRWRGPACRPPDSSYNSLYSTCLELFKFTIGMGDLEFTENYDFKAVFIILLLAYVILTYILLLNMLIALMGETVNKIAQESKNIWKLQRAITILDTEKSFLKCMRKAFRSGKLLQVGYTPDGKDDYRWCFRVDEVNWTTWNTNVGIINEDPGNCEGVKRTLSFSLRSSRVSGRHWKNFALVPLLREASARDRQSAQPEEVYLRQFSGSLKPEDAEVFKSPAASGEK
Chain of D(1A) dopamine receptor (Homo sapiens) (P21728 whole entry, looked up): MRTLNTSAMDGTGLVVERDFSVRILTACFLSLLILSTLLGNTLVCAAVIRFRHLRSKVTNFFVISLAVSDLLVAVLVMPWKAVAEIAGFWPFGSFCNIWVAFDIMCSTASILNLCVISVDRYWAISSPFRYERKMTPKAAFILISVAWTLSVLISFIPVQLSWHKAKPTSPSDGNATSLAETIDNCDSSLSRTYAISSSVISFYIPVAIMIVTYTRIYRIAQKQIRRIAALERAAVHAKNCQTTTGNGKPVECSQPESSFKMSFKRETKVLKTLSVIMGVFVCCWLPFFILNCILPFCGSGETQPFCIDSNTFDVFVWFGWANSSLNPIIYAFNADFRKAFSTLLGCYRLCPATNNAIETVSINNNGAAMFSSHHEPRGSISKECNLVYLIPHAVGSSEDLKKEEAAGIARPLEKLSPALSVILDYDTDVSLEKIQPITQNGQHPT
Chain of ATP-dependent 6-phosphofructokinase (Trypanosoma brucei brucei) (O15648 whole entry, looked up): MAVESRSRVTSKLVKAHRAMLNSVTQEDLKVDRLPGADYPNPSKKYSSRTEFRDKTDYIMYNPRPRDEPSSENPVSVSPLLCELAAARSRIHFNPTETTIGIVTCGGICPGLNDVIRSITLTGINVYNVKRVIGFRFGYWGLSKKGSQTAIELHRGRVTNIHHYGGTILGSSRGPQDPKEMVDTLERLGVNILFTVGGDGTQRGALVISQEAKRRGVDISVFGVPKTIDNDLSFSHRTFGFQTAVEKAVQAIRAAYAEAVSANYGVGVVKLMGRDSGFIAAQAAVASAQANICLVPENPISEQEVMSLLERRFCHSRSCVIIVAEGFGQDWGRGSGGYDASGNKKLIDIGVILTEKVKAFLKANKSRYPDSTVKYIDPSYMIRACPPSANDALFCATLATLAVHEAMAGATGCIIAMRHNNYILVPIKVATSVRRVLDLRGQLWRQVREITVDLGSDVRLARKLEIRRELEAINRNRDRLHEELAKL

Structure (SMILES) | outcome [1] | Potency [2] | outcome [3] | outcome [4] | outcome [5] | Potency [6] | outcome [7] | outcome [8] | viability change [8] [%] | outcome [9] | outcome [10]
CCC(NC(C)C)C(O)c1ccc(O)c(O)c1 (stereo unspecified) | inactive | inactive | inactive | inactive | inactive | inactive | inactive | inactive | -19.1 | inactive | 
CCOC(=O)/C=C(C)/C=C/C=C(C)/C=C/c1c(C)cc(OC)c(C)c1C |  |  |  |  |  |  |  |  |  |  | inactive
CC(C)C[C@H]1C(=O)N2CCC[C@H]2[C@]2(O)O[C@](NC(=O)[C@@H]3C=C4c5cccc6[nH]c(Br)c(c56)C[C@H]4N(C)C3)(C(C)C)C(=O)N12 | inactive |  | inactive |  |  |  |  |  |  | inactive | 
CCCC1O[C@@H]2C[C@H]3[C@@H]4CCC5=CC(=O)C=C[C@]5(C)[C@H]4[C@@H](O)C[C@]3(C)[C@]2(C(=O)CO)O1 (stereo partly specified) | inactive | inactive | inactive |  | inactive | inactive | inactive | inactive | -3.74 | inactive | 
N[C@@H](Cc1cnc[nH]1)C(=O)O | inactive | inactive | inactive | inactive | inactive | inactive | inactive | inactive | 0.846 | inactive | inactive
C1CCc2nnnn2CC1 | inactive | inactive | inactive | inactive | inactive | inactive | inactive | inactive | 4.51 | inactive | 
COc1cc2c(cc1O)CC[C@@H]1[C@@H]2CC[C@]2(C)[C@@H](O)CC[C@@H]12 | inactive |  | inactive |  | inactive | inactive | inactive |  |  | inactive | 
COc1cc(OC)cc(OC)c1 |  |  |  |  |  |  |  |  |  |  | inactive
CN=C(NC#N)Nc1ccc(C2=NNC(=O)CC2C)cc1 (stereo unspecified) |  |  |  | inactive |  |  |  |  |  |  | 
COC(=O)[C@H]1[C@H]2C[C@H]3c4[nH]c5ccccc5c4CCN3C[C@H]2CC[C@@H]1O |  | inactive | inactive | inactive | inactive | inactive | inactive | inactive | -3.55 | inactive | 
CN1C2CCC1CC(OC(=O)c1c[nH]c3ccccc13)C2 (stereo unspecified) | inactive | inactive | inactive | inactive | inactive | inactive | inactive | inactive | -7.62 | inactive | 
c1ccc(CNCCNCc2ccccc2)cc1 |  |  |  |  |  |  |  |  |  |  | inactive
CC(C)COC(=O)OCN1C(=O)CN(CCN2CC(=O)N(COC(=O)OCC(C)C)C(=O)C2)CC1=O | inactive | inactive | inactive | inactive | inactive | inactive | inactive | inactive | -6.78 | inactive | inactive
CC(=O)N/N=C/c1ccc([N+](=O)[O-])o1 |  |  |  |  |  |  |  |  |  |  | inactive
Cc1ccc(C(=O)C(C)CN2CCCCC2)cc1 (stereo unspecified) |  |  |  |  |  |  |  |  |  |  | inactive
O=C(Nc1ccc(Oc2ccc(Cl)cc2)c(Cl)c1)c1cc(I)cc(I)c1O |  |  |  |  |  |  |  |  |  |  | inactive
O=C1CCC(c2ccc(-n3ccnc3)cc2)=NN1 | inactive |  | inactive | inactive | inactive | inactive | inactive | inactive | 9.43 | inactive | inactive
CC1(C)CCC(NC(=O)[C@@H](N)CCC(=O)O)CC1 | inactive | inactive | inactive | inactive | inactive | inactive | inactive | inactive | 2.98 | inactive | inactive
COc1cc(NS(C)(=O)=O)ccc1Nc1c2ccccc2nc2ccccc12 | inactive | 79.4 µM (active) | inactive | inactive | inactive | 1.12 µM (active) |  |  |  | inactive | inactive
CC(CCc1ccccc1)NCC(O)c1ccc(O)c(C(N)=O)c1 (stereo unspecified) | inactive | inactive | inactive | inactive | inactive | inactive | inactive | inactive | -13.8 | inactive | 
CNCCC(Oc1ccccc1C)c1ccccc1 (stereo unspecified) |  |  | inactive |  | inactive |  | inactive | inactive | 3.06 | inactive | inactive
CNCCC=C1c2ccccc2CCc2ccccc21 |  | inactive | inactive |  | inactive |  | inactive |  |  | inactive | inactive
CC(=O)OCC(=O)[C@@]1(OC(C)=O)[C@@H](C)C[C@H]2[C@@H]3C[C@H](F)C4=CC(=O)C=C[C@]4(C)[C@@]3(F)[C@@H](O)C[C@@]21C |  |  |  |  |  |  |  |  |  |  | inactive
Nc1cc(Cl)c(NC2=NCCN2)c(Cl)c1 | inactive | inactive | inactive | inactive | inactive | inactive | inactive | inactive | 1.6 | inactive | inactive
C[C@@H]1C(=O)NC2=Nc3cccc(Cl)c3CN21 | inactive | inactive | inactive | inactive | inactive | inactive | inactive | inactive | 3.84 | inactive | inactive
N[C@H](CO)C(=O)O | inactive | inactive | inactive | inactive | inactive | inactive | inactive | inactive | 0.276 | inactive | 
